Screening results as filed in PubChem BioAssay.
This excerpt belongs to a sample that is enriched for hits.
Choline anaer gr = blocks anaerobic gram-negative growth on choline; Gram-negative bacterium anaerobic choline minimal medium, absorbance growth; active compounds read low; calls only; hit rate 0.2% among 55,000; call rule not given here
* marks the source's active call; other numbers are inactive results; i = inactive; + = active, no number.

SMILES | Choline anaer gr
CN(C)c1ccc(NC(=O)c2ccccc2Cl)c(C(=O)O)c1 | +
COc1ccc(C2NCCc3c2[nH]c2ccccc32)cc1O (stereo not drawn) | i
O=c1onc2n1-c1cc(Br)ccc1OC2 | +
CC(C)(C)c1ccc(S(=O)(=O)Nc2ccc(-c3nnc(-c4ccccc4)o3)cc2)cc1 | i
CCN1CCCC1CNS(=O)(=O)c1ccc2c(c1)N(Cc1noc(C3CCC3)n1)C(=O)CO2 (stereo not drawn) | i
CCn1c(SCc2ccc(Cl)cc2)nc(=O)c2c(C(=O)OC)cc(C)nc21 | i
CC[N+](CC)(CC)CCOc1cccc(OCC[N+](CC)(CC)CC)c1OCC[N+](CC)(CC)CC | i
Oc1ccc(C2NCCc3c2[nH]c2ccc(Cl)cc32)cc1O (stereo not drawn) | i
Nc1nc2c(c(=O)[nH]1)C(c1cc(Br)ccc1F)CC(=O)N2 (stereo not drawn) | i
O=C(c1ccco1)N1CCC(Oc2cc(N3CCCCC3)ncn2)C1 (stereo not drawn) | i
